Source: the supplement of paper PMC4166925
± gives the standard deviation of the averaged measurements. Over roughly 33,000 sequences, “E-score (dimensionless, -0.5 to 0.5)” has its median near -0.049; the highest 2% begin near 0.37. For the sample, the highest values were picked, then their nearest neighbours and some sequences at random.

test system: T1, PmTbr T-box DNA-binding domain (GST fusion); assay: PBM E-score of 8-mer (E-score (dimensionless, -0.5 to 0.5)); Tbr is Tbrain of the sea star Patiria miniata (Pm) or the sea urchin Strongylocentrotus purpuratus (Sp); higher = stronger binding preference; conditions: the construct has about 5 more residues each side
T1 sequence: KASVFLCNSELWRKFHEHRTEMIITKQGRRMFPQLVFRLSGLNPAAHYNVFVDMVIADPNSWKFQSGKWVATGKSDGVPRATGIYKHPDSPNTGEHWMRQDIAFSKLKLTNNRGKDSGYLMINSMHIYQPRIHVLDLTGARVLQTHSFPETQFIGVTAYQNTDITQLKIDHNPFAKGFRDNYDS
Description: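 Universal protein-binding microarray (Agilent AMADID 016060, 60-bp probes with a 35-bp variable region) incubated with 200 nM GST-fused Patiria miniata Tbr T-box DNA-binding domain (residues 272-466) in PBS pH 7.5. Scored for every ungapped 8-mer (given with its reverse complement) by the Universal PBM Analysis Suite as E-score (modified Wilcoxon-Mann-Whitney enrichment, range -0.5 to 0.5; >0.45 counts as bound) and Z-score of median probe intensity. Two replicate arrays (datasets 1 and 2).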

Going from AAGAAAAC to CGTTGGTA, the “PBM E-score of 8-mer” value rises from -0.0889 ± 0.032 to -0.0221 ± 0.009.

Going from AAGTGCCG to TGAGCAAA, the “PBM E-score of 8-mer” value falls from 0.289 ± 0.025 to 0.0705 ± 0.069.

First: AGGCCTGG
Second: ACCTGCGT
The “PBM E-score of 8-mer” value of the first is lower: -0.293 ± 0.041 for the first, 0.112 ± 0.063 for the second.

Compared with AATTGGGA, CACCTCTG is higher in “PBM E-score of 8-mer” value: -0.0137 ± 0.033 for the first, 0.4165 ± 0.00058 for the second.

First: GACCTCTA
Second: CAACTCTG
The “PBM E-score of 8-mer” value of the first is lower: -0.259 ± 0.07 for the first, 0.16 ± 0.08 for the second.

AACCTCTG and GACCTCTC are within error of each other in “PBM E-score of 8-mer” value: -0.151 ± 0.032 for the first, -0.109 ± 0.026 for the second.

Going from CACCTCTC to AACCTCTA, the “PBM E-score of 8-mer” value falls from 0.419 ± 0.023 to -0.151 ± 0.025.

Compared with CACCTCTA, AACCTCTC is lower in “PBM E-score of 8-mer” value: 0.44129 ± 0.00038 for the first, -0.0958 ± 0.093 for the second.

Going from CACCACCA to CTTTTCTA, the “PBM E-score of 8-mer” value falls from 0.201 ± 0.034 to 0.0811 ± 0.085.

CTCCTCAA and GCTTTCTA are within error of each other in “PBM E-score of 8-mer” value: -0.204 ± 0.024 for the first, -0.0965 ± 0.11 for the second.

Compared with AGTGTGCC, CAATGGAA is lower in “PBM E-score of 8-mer” value: 0.125 ± 0.0018 for the first, -0.144 ± 0.028 for the second.

ATGCCAAC and TTGCCAAA are within error of each other in “PBM E-score of 8-mer” value: 0.0888 ± 0.00082 for the first, 0.11 ± 0.066 for the second.

Compared with GTGCCAAA, CTGCCAAC is lower in “PBM E-score of 8-mer” value: 0.421 ± 0.017 for the first, 0.0539 ± 0.0096 for the second.

Compared with GTGCCAAC, CTGCCAAA is lower in “PBM E-score of 8-mer” value: 0.403 ± 0.0056 for the first, 0.186 ± 0.061 for the second.

First: CCATATAC
Second: AGTCGATA
The “PBM E-score of 8-mer” value of the first is lower: -0.00383 ± 0.065 for the first, 0.147 ± 0.016 for the second.

Compared with AGCAGAAC, ACAACTGA is higher in “PBM E-score of 8-mer” value: -0.287 ± 0.013 for the first, 0.172 ± 0.019 for the second.

Going from TGACCTCA to AGACCTCT, the “PBM E-score of 8-mer” value falls from 0.0125 ± 0.0081 to -0.301 ± 0.015.

First: AAACCTCT
Second: TAACCTCA
The “PBM E-score of 8-mer” value of the first is lower: -0.362 ± 0.051 for the first, -0.152 ± 0.0019 for the second.

Compared with TCACCTCA, CCACCTCA is lower in “PBM E-score of 8-mer” value: 0.437 ± 0.00059 for the first, 0.229 ± 0.039 for the second.

Going from ACACCTCA to AGACCTCA, the “PBM E-score of 8-mer” value falls from 0.47047 ± 0.00026 to 0.0571 ± 0.053.

Going from ACACCTCT to ACGCCTGC, the “PBM E-score of 8-mer” value falls from 0.48594 ± 0.00022 to 0.24 ± 0.0036.

Going from GTGAAACA to CTGCTTGC, the “PBM E-score of 8-mer” value falls from 0.188 ± 0.036 to -0.132 ± 0.025.

CGGCAGAG and CGGCTGTC are within error of each other in “PBM E-score of 8-mer” value: 0.00638 ± 0.076 for the first, 0.0205 ± 0.07 for the second.

CCTTCGGA and AGTAACAG are within error of each other in “PBM E-score of 8-mer” value: -0.0659 ± 0.042 for the first, 0.037 ± 0.085 for the second.

Compared with AGTAACAC, GGTAACAC is higher in “PBM E-score of 8-mer” value: 0.393 ± 0.025 for the first, 0.43 ± 0.0044 for the second.

Compared with CGTAACAC, GGTAACAA is lower in “PBM E-score of 8-mer” value: 0.365 ± 0.011 for the first, 0.198 ± 0.056 for the second.

Going from AGTAACAA to GTCTACGA, the “PBM E-score of 8-mer” value falls from 0.167 ± 0.0063 to -0.127 ± 0.013.

ATCGCAGG and ACTCACTA are within error of each other in “PBM E-score of 8-mer” value: 0.0806 ± 0.064 for the first, 0.144 ± 0.02 for the second.

First: CCTTAACG
Second: ATGGGTAC
The “PBM E-score of 8-mer” value of the first is higher: 0.00703 ± 0.089 for the first, -0.173 ± 0.035 for the second.

TAGGGTCA and ATTGCAGC are within error of each other in “PBM E-score of 8-mer” value: -0.0997 ± 0.066 for the first, -0.0944 ± 0.071 for the second.

Compared with ATGTCGAA, CTGTCAAA is higher in “PBM E-score of 8-mer” value: -0.0919 ± 0.073 for the first, 0.266 ± 0.04 for the second.

Going from GTGTCATA to CTGTCATA, the “PBM E-score of 8-mer” value falls from 0.4057 ± 0.0013 to 0.151 ± 0.011.

Going from GTGTCGAA to CTGTCAAC, the “PBM E-score of 8-mer” value falls from 0.38248 ± 9.9e-05 to 0.338 ± 0.011.

Going from TTGTCAAA to ATGTCATA, the “PBM E-score of 8-mer” value falls from 0.144 ± 0.09 to -0.187 ± 0.0068.

First: ATGTCAAC
Second: GTGTCAAC
The “PBM E-score of 8-mer” value of the first is lower: 0.171 ± 0.006 for the first, 0.466 ± 0.007 for the second.

Going from GTGTCAAA to CTGTCGAA, the “PBM E-score of 8-mer” value falls from 0.448 ± 0.0094 to 0.125 ± 0.0096.

CACATCAG and ACGATGTG are within error of each other in “PBM E-score of 8-mer” value: 0.162 ± 0.035 for the first, 0.25 ± 0.067 for the second.

ACGTACTC and GCATCAAC are within error of each other in “PBM E-score of 8-mer” value: 0.061 ± 0.028 for the first, 0.0651 ± 0.026 for the second.

Compared with GGGGCTGA, ATAGGTAC is higher in “PBM E-score of 8-mer” value: -0.1789 ± 0.00037 for the first, -0.105 ± 0.041 for the second.

First: ACGGCCAT
Second: CTGTCAGA
The “PBM E-score of 8-mer” value of the first is lower: -0.105 ± 0.12 for the first, 0.211 ± 0.014 for the second.

Compared with GTGTCAGA, ATGTCAGA is lower in “PBM E-score of 8-mer” value: 0.3931 ± 0.00061 for the first, -0.162 ± 0.069 for the second.

Going from AGGGATAA to TCGTTTCA, the “PBM E-score of 8-mer” value rises from -0.203 ± 0.032 to 0.145 ± 0.031.

Going from AAGTGACA to TAGTGACA, the “PBM E-score of 8-mer” value falls from 0.458 ± 0.0065 to 0.398 ± 0.0059.
